Measurements as given in PubChem BioAssay (Tox21).
Records with an inconclusive call do not appear. Active and inactive are the calls of the source. Unless noted, calls come from the whole dose curve; as a rule, active = well fitted curve in the direction sought with a large enough effect in the repeat runs; inconclusive = weak or mixed curves; inactive = no such curve, though single readings can be large; an effect the other way counts as inactive or inconclusive.

Tests used:
[1] = target: Aryl hydrocarbon receptor (Homo sapiens) (UniProt P35869); assay: qHTS assay to identify small molecule that activate the aryl hydrocarbon receptor (AhR) signaling pathway (AID 743085); note: nearly all actives have a fitted effect of over 15% in size; note: potency is the fitted concentration of half-maximal effect;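 for activation: HG2L7.5c1 human HepG2 liver cells with stably integrated DRE-driven firefly reporter; series mostly up to about 70 µM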
In short: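 Reporter assay in engineered HepG2 line HG2L7.5c1, whose plasmid carries twenty dioxin responsive elements upstream of firefly luciferase. Treatment lasted 24 h at 37C; ONE-Glo luminescence gauged induction.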

[2] = target: Peroxisome proliferator-activated receptor gamma (Homo sapiens) (UniProt P37231); assay: qHTS assay to identify small molecule agonists of the peroxisome proliferator-activated receptor gamma (PPARg) signaling pathway (AID 743094; active = well fitted activation curve with a large enough effect in the signal ratio in the repeat runs, not every such curve was filed as active; the % refers to the signal ratio)
In short: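 Following 5 h plating at 37C, PPARg-bla HEK293H cells receive compound or DMSO for 17 h; fluorescence intensity is recorded after LiveBLAzer B/G loading for 1 h at room temperature.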

[3] = qHTS assay to identify small molecule antagonists of the peroxisome proliferator-activated receptor gamma (PPARg) signaling pathway - cell viability counter screen (AID 743194); note: nearly all actives have a fitted effect of over 55% in size
In short: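 Viability was measured as CellTiter-Glo luminescence in GeneBLAzer PPARg UAS-bla HEK293H cells. These cells had been exposed 17 h at 37 C to compounds together with rosiglitazone at 50 nM final, with the beta-lactamase readout taken in the same wells.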

[4] = qHTS assay for small molecule agonists of the antioxidant response element (ARE) signaling pathway (AID 743202; active = well fitted activation curve with a large enough effect in the signal ratio in the repeat runs, not every such curve was filed as active; the % refers to the signal ratio; note: potency is the fitted concentration of half-maximal effect)
In short: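 An ARE-responsive beta-lactamase gene stably integrated in HepG2 cells serves as reporter. After 5 h plating and 16 h compound incubation at 37 C, fluorescence of the B/G FRET substrate was measured.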

[5] = qHTS assay for small molecule agonists of the antioxidant response element (ARE) signaling pathway - cell viability counter screen (AID 743203; calls by dose curve; note: nearly all actives have a fitted effect of over 55% in size)
In short: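 Compounds in DMSO were pinned onto ARE-bla HepG2 cells plated 5 hrs earlier at 2,000 cells/well. Sixteen hours later at 37C/5% CO2, CellTiter-Glo was added and luminescence measured after 30 min at room temperature.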

[6] = qHTS assay for small molecule activators of the heat shock response signaling pathway - cell viability counter screen (AID 743209); note: nearly all actives have a fitted effect of over 50% in size
In short: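 Counter screen for cytotoxicity in HeLa HSE-bla reporter cells. Treatment was 5 h at 37 C; viability was detected by luminescent ATP assay (CellTiter-Glo) in the same wells as the beta-lactamase read.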

[7] = qHTS assay for small molecule activators of the heat shock response signaling pathway (AID 743210; active = well fitted activation curve with a large enough effect in the signal ratio in the repeat runs, with a control signal flat, not every such curve was filed as active; the % refers to the signal ratio;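 note: HeLa cells with beta-lactamase reporter driven by heat shock elements; series mostly up to about 63 µM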)
In short: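 In HSE-bla HeLa cells, 5 h compound incubation (37 C) precedes addition of LiveBLAzer B/G substrate; after 2.5 h at room temperature, fluorescence intensity indicates reporter induction.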

[8] = qHTS assay to identify small molecule that activate the aryl hydrocarbon receptor (AhR) signaling pathway - cell viability counter screen (AID 743086); note: nearly all actives have a fitted effect of over 45% in size; note: potency is the fitted concentration of half-maximal effect;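 for viability change, negative = cytotoxic: HepG2 liver cells carrying the AhR DRE luciferase reporter; series mostly up to about 70 µM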
In short: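 Cytotoxicity counter screen: CellTiter-Fluor signal (30 min, 37 C) in 4000 HepG2 cells/well carrying the DRE-luciferase reporter, following 24 h compound exposure at 37 C.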

[9] = target: Peroxisome proliferator-activated receptor gamma (Homo sapiens) (UniProt P37231); assay: qHTS assay to identify small molecule antagonists of the peroxisome proliferator-activated receptor gamma (PPARg) signaling pathway (AID 743191; calls by dose curve; note: nearly all actives have a fitted effect of over 30% in size; note: potency is the fitted concentration of half-maximal effect; for ratio activity, negative = inhibition: series mostly up to about 63 µM)
In short: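 Beta-lactamase reporter under UAS control in HEK293H PPARg-bla cells; compound treatment 17 h at 37C. Read-out: fluorescence intensity after 1 h room-temperature incubation with LiveBLAzer B/G FRET substrate.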

[10] = qHTS assay to identify aromatase inhibitors - cell viability counter screen (AID 743084);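 note: cells stimulated with testosterone during compound exposure; nearly all actives have a fitted effect of over 55% in size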
% is set by controls: 0 for no effect and ±100 for the full control effect.

Sequence of Aryl hydrocarbon receptor (Homo sapiens) (P35869 whole entry, looked up): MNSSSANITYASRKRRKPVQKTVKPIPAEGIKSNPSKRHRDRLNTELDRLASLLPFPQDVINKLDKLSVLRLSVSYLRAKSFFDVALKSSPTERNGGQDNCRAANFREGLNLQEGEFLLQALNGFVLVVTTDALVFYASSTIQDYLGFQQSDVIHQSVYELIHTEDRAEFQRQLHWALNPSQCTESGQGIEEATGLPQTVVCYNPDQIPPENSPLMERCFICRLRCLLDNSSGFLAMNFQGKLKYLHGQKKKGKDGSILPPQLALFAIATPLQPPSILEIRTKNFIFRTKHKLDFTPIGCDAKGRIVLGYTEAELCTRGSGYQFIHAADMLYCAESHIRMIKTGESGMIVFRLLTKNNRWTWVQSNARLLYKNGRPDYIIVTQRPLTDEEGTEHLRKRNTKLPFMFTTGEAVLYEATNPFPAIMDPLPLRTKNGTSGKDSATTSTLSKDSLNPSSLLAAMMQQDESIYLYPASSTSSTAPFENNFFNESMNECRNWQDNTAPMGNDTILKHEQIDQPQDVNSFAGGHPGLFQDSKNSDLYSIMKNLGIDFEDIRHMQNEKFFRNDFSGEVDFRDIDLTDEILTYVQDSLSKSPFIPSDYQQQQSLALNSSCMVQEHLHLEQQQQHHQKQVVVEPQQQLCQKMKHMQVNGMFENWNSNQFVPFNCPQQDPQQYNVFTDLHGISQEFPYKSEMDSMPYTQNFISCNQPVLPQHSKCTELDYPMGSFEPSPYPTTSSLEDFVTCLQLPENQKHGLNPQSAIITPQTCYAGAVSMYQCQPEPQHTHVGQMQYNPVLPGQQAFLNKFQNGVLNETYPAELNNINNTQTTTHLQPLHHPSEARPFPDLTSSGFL
Sequence of Peroxisome proliferator-activated receptor gamma (Homo sapiens) (P37231 whole entry, looked up): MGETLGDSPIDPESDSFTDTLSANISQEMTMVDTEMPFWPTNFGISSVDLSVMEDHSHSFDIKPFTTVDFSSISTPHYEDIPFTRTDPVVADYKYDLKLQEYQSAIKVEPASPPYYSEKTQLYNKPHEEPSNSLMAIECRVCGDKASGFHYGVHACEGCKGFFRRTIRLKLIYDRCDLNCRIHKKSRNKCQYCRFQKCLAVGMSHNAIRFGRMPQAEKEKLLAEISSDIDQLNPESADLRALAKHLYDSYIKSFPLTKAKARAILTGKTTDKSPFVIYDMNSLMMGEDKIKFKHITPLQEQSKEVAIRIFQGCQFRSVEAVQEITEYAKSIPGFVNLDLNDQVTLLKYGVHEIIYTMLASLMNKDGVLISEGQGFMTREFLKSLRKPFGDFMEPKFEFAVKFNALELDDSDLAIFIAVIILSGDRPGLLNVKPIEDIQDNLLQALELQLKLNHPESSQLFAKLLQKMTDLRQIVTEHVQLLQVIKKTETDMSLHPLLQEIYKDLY

C=CC(OCC)OCC
active: Potency [1] 60.4 µM | Potency [4] 34 µM
inactive: outcome [2] | outcome [3] | outcome [5] | outcome [6] | outcome [7]

CC(C)C[C@H](NC(=O)CNC(=O)[C@H](Cc1ccc(O)cc1)NC(=O)[C@H](CO)NC(=O)[C@H](Cc1c[nH]c2ccccc12)NC(=O)[C@H](Cc1cnc[nH]1)NC(=O)[C@@H]1CCC(=O)N1)C(=O)N[C@@H](CCCN=C(N)N)C(=O)N1CCC[C@H]1C(=O)NCC(N)=O (stereo in doubt)
inactive: Potency [8] | Potency [4] | outcome [5] | outcome [6]

Cc1ccccc1C(=O)Nc1ccc(C(=O)N2CCCC(N(C)C)c3ccccc32)cc1 (stereo unspecified)
inactive: outcome [3] | outcome [5] | outcome [6] | outcome [7]

C=C(C)C(=O)OCc1ccccc1
inactive: Potency [1] | Potency [8] | outcome [2] | Potency [9] | outcome [3] | outcome [5] | outcome [6]

CN(CCOc1ccc(NS(C)(=O)=O)cc1)CCc1ccc(NS(C)(=O)=O)cc1
inactive: Potency [1] | outcome [2] | outcome [3] | Potency [4] | outcome [5] | outcome [6] | outcome [7]

COC(=O)[C@@H]1[C@H]2C[C@H]3c4[nH]c5ccccc5c4CCN3C[C@@H]2CC[C@@H]1O
inactive: Potency [10] | outcome [2] | outcome [3] | Potency [4] | outcome [5] | outcome [6] | outcome [7]

CCn1ccc(NS(=O)(=O)c2ccc(N)cc2)nc1=O
inactive: outcome [5] | outcome [6] | outcome [7]

COc1ccc2c(c1OC)C(=O)O[C@@H]2[C@H]1c2c(cc3c(c2OC)OCO3)CCN1C
active: Potency [8] 29.8 µM
inactive: outcome [3] | Potency [4] | outcome [5] | outcome [6] | outcome [7]

Cc1[nH]cnc1-c1ccc(Cl)cc1
inactive: Potency [9] | outcome [3] | Potency [4] | outcome [5] | outcome [6] | outcome [7]

O=C(OCC(O)CO)c1ccccc1Nc1ccnc2c(C(F)(F)F)cccc12 (stereo unspecified)
active: Potency [9] 16.8 µM | Potency [4] 26.6 µM
inactive: outcome [3] | outcome [5] | outcome [6] | outcome [7]

COc1cc(N)ccc1C
inactive: Potency [8] | outcome [5] | outcome [6] | outcome [7]

CCC(C)NC(N)=O (stereo unspecified)
inactive: Potency [8] | outcome [2] | Potency [4] | outcome [5] | outcome [6] | outcome [7]

CCOCCOC(=O)/C=C/c1ccc(OC)cc1
inactive: Potency [9] | outcome [5] | outcome [6] | outcome [7]

O=C(c1ccc(O)cc1)c1ccc(O)c(O)c1O
inactive: outcome [2] | outcome [3] | Potency [4] | outcome [5] | outcome [6] | outcome [7]
active: Potency [1] 61.4 µM

O=C(NCC(O)CO)c1c(I)c(C(=O)NCC(O)CO)c(I)c(N(CCO)C(=O)CO)c1I (stereo unspecified)
inactive: Potency [8] | outcome [3] | outcome [5] | outcome [6] | outcome [7]

NS(=O)(=O)c1cc2c(cc1Cl)CN(C1CCCCC1)C2=O
inactive: Potency [9] | outcome [3] | Potency [4] | outcome [5] | outcome [6] | outcome [7]

COc1cc2c(cc1OC)C(=O)CC2
inactive: Potency [9] | outcome [3] | Potency [4] | outcome [5] | outcome [6] | outcome [7]

COc1ccc2nc(SCc3ncc(C)c(OC)c3C)[nH]c2c1
inactive: Potency [9] | outcome [3] | Potency [4] | outcome [5] | outcome [6]

Oc1ccccc1-c1nnco1
inactive: outcome [3] | Potency [4] | outcome [5] | outcome [6] | outcome [7]

O=P(O)(O)OP(=O)(O)O
inactive: Potency [8] | outcome [3] | Potency [4] | outcome [5] | outcome [6] | outcome [7]

Cc1cccc(OCC(O)CNC(C)(C)C)c1C (stereo unspecified)
inactive: Potency [9] | outcome [3] | outcome [5] | outcome [6] | outcome [7]

CC(C)C(=O)OCc1cccc(OC(=O)[C@@H]2N3C(=O)[C@@H](NC(=O)Cc4ccccc4)[C@H]3SC2(C)C)c1
inactive: Potency [9] | Potency [4] | outcome [5] | outcome [7]

Cc1ccc2ccc(Cl)cc2n1
inactive: Potency [9] | Potency [4] | outcome [5] | outcome [6] | outcome [7]

CC(C)(C)c1nnc(NS(=O)(=O)c2ccc(N)cc2)s1
inactive: Potency [4] | outcome [5] | outcome [6] | outcome [7]

CC(C)(C)c1n[nH]c(=S)n(N)c1=O
inactive: Potency [10] | Potency [4] | outcome [5] | outcome [6] | outcome [7]

Brc1ccc(-c2ccccc2)cc1
inactive: Potency [1] | Potency [4] | outcome [5] | outcome [6] | outcome [7]

CCC(C)(CCC(C)C)C(=O)O (stereo unspecified)
inactive: Potency [4] | outcome [5] | outcome [6]

O=C(O)c1cc(Cl)cc([N+](=O)[O-])c1Cl
inactive: Potency [1] | Potency [8] | outcome [2] | Potency [9] | outcome [3] | outcome [5] | outcome [6] | outcome [7]

CN1CCN(CC(=O)N2c3ccccc3C(=O)Nc3cccnc32)CC1
inactive: Potency [1] | Potency [8] | outcome [2] | ratio activity, negative = inhibition [9] 0.895% [at 5.95 µM] | activity change, negative = cytotoxicity [3] 4.99% [at 5.95 µM] | activation [4] 3.2% [at 8.36 µM] | viability change, negative = cytotoxic [5] 1.72% [at 8.36 µM] | activation [7] -0.267% [at 5.95 µM]

COCCc1ccc(OCC2CO2)cc1 (stereo unspecified)
inactive: outcome [5] | outcome [6] | outcome [7]

Cc1ccccc1N=O
inactive: outcome [3] | outcome [5] | outcome [6] | outcome [7]

CC(C)c1ccc2cc(C(C)C)ccc2c1
inactive: Potency [10] | outcome [2] | outcome [3] | Potency [4] | outcome [5] | outcome [6] | outcome [7]

CC(C)=CCOC(=O)c1ccccc1
inactive: Potency [8] | outcome [3] | outcome [5] | outcome [6] | outcome [7]

CC(C)CCCCOC(=O)c1ccccc1C(=O)OCCCCC(C)C
inactive: Potency [1] | Potency [8] | outcome [2] | Potency [9] | outcome [3] | Potency [4] | outcome [5] | outcome [6] | outcome [7]
